CD40 NFkB inh = CD40 pathway inhibition in BL2 cells; BL2 NF-kB luciferase reporter, CD40L-induced, 4 h; inhibition, % at 10 µM; actives 0.94% (n = 83,000); AID 1053188;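 active = mean inhibition of at least 50% with a set share of replicates also reaching that level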;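 note: 0% = neutral control wells and 100% = IKK inhibitor VII at 50 µM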
The depositor's hits bear a star; ! = not confirmed by another sample; [ ] = another dose, or the depositor's remark. This excerpt belongs to a sample that is enriched for hits.

SMILES	CD40 NFkB inh
Cn1cccc1C(=O)OCC(=O)Nc1ccc2c(c1)OCCO2	55*
N#C[C@@H]1[C@H](c2ccc(C#CC3CCCC3)cc2)[C@@H](CO)N1C(=O)Nc1ccc(F)cc1	48*
OC(COc1ccc(-c2ccccc2)cc1)CN1CCCCC1 (stereo not given)	-18
O=C(Nc1ccc(N2CCOCC2)cc1)c1cn2ccccc2n1	57*
CSc1ccc2c(c1)N(CCC1CCCCN1C)c1ccccc1S2 (stereo not given)	74*
COC(=O)Nc1ccc(NC(C)=O)cc1	3
COc1ccc(S(=O)(=O)N(C)C[C@H]2OCCCC[C@H](C)Oc3ccc(NC(=O)Nc4ccc(F)cc4)cc3C(=O)N([C@H](C)CO)C[C@@H]2C)cc1	4
COc1ccc(C(=O)Nc2cccc(OC(=O)c3ccco3)c2)cc1	-26
Cc1ccc(Cn2c(C)c3cnn(CC(=O)NC4CCCC4)c(=O)c3c2C)cc1	-11
COc1cccc(NC(=O)N(C)C[C@H]2OCc3ccccc3-c3c(n(C)c4ccccc34)C(=O)N([C@@H](C)CO)C[C@H]2C)c1	-13
O=C(c1ccc(F)cc1)N1C[C@@H]2N[C@H](C1)C2c1ccc(-c2ccccc2F)cc1 (stereo not given in full)	4[25 µM]
COc1ccc(NC(=O)Nc2ccc3c(c2)C(=O)N([C@H](C)CO)C[C@H](C)[C@H](CN(C)Cc2ccc(C(F)(F)F)cc2)OCCCC[C@@H](C)O3)cc1	-2
O=C(C[C@@H]1CC[C@@H]2[C@H](COC[C@@H](O)CN2Cc2nccs2)O1)NCc1ccccc1Cl	-10[25 µM]
CCOC(=O)c1c(C)nc(C)c(C(=O)OCC)c1-c1cccc([N+](=O)[O-])c1	-3
O=C(Nc1ccccc1)N1C[C@@H]2N[C@H](C1)[C@@H]2c1ccc(/C=C/c2ccccc2)cc1	-12
CCS(=O)(=O)N1CC(=O)N2[C@@H](CO)[C@@H](c3ccc(C#CC4CCCCC4)cc3)[C@@H]2C1	1[25 µM]
O=C(C1CCC1)N1CC[C@@H]2[C@H]1c1cc(Br)ccc1N[C@@H]2CO	-27
c1ccc(-c2nc3ccccc3s2)nc1	-84
COc1ccc2cc(-c3cc(C(=O)O)c4ccccc4n3)ccc2c1	83*
C[C@H]1CN([C@@H](C)CO)C(=O)c2ccccc2-c2ccccc2CO[C@@H]1CN(C)Cc1ccc(C(=O)O)cc1	-13
CCc1nc2ccccc2n1Cc1ccc(OC)c(OC)c1	5
CN(C)C(=O)c1cccc(-c2ccc([C@H]3[C@H]4CN(C(=O)C5CCCC5)CC(=O)N4[C@H]3CO)cc2)c1	3
O=C(C[C@@H]1C[C@H]2c3cc(NS(=O)(=O)c4ccccc4)ccc3O[C@H]2[C@H](CO)O1)NC1CCCCC1	4
Cc1cc(C(=O)CSc2nnc(N)s2)c(C)n1Cc1ccco1	-25
C[C@@H](NC(=O)C[C@H]1CC[C@H]2[C@@H](COC[C@H](O)CN2C(=O)Nc2cccc(Cl)c2)O1)c1ccccc1	3[25 µM]
SMILES	CD40 NFkB inh
CN(C)C(=O)c1cccc(-c2ccccc2[C@@H]2[C@H](C#N)N(C(=O)C3CCCCC3)[C@H]2CO)c1	4[25 µM]
COc1ccc2[nH]c(=O)c(CN(Cc3cccs3)S(=O)(=O)c3cccc4nsnc34)cc2c1	55*
c1ccc(N2CCN(c3nc4cc5c(cc4s3)OCCO5)CC2)cc1	-76
COc1ccc2c3c([nH]c2c1)[C@H](CO)N(C(=O)Nc1cccc(F)c1)CC31CCN(S(=O)(=O)c2cccc(C)c2)CC1	80*[25 µM]
O=C(Nc1ccc(F)cc1)N1C[C@@H]2N[C@H](C1)C2c1ccc(-c2ccccc2F)cc1 (stereo not given in full)	-4
O=C(Nc1ccc(-n2cnnn2)cc1)c1cn2ccccc2n1	-55
C[C@@H]1CCCCO[C@@H](CN(C)CC2CCCCC2)[C@H](C)CN([C@H](C)CO)C(=O)c2cc(NC(=O)Nc3ccc(C(F)(F)F)cc3)ccc2O1	-8
Cc1nc(Nc2nc3ccccc3o2)nc(C)c1C(=O)Nc1ccc(F)cc1	-6
C[C@H](CO)N1C[C@H](C)[C@H](CN(C)Cc2ccc(C(F)(F)F)cc2)OCc2ccccc2-c2ccccc2C1=O	15
COc1cc(/C=N/n2cnnc2)ccc1OCC(=O)N1CCOCC1	6
O=C(C1COc2ccccc2O1)N1CCN(c2nc3ccc([N+](=O)[O-])cc3s2)CC1 (stereo not given)	4
C[C@@H]1CN([C@@H](C)CO)C(=O)c2c(c3ccccc3n2C)-c2ccccc2CO[C@H]1CN(C)S(=O)(=O)c1ccc([N+](=O)[O-])cc1	55*[25 µM]
N#Cc1ccc(-c2ccc(C3[C@@H]4CN(C(=O)C5CC5)C[C@H]3N4)cc2)cc1 (stereo not given in full)	63*!
CO[C@H](CN(C)Cc1cc(F)ccc1F)[C@H](C)CN([C@H](C)CO)S(=O)(=O)c1ccc(F)cc1	7
N#C[C@@H]1N[C@@H](CO)[C@@H]1c1ccc(-c2cccc(F)c2)cc1	-23[25 µM]
Cc1c(C(=O)OCCOc2ccccc2)[nH]c2c1C(=O)CCC2	66*
Cn1cccc1C(=O)OCC(=O)NCc1ccc2c(c1)OCO2	-17
O=C(Nc1ccc(Cl)c(S(=O)(=O)N2CCOCC2)c1)c1cn2ccccc2n1	6
CCOC(=O)N1CCN(CC(=O)Nc2ccc(Oc3ccccc3)cc2)CC1	-3
C[C@@H]1CN([C@@H](C)CO)C(=O)c2cccc(NS(=O)(=O)c3cn(C)cn3)c2O[C@H]1CN(C)C(=O)Nc1ccc(F)cc1	3[25 µM]
CN1CCN(C(=O)C[C@@H]2CC[C@H]3[C@@H](COc4ccc(NC(=O)C5CCOCC5)cc4C(=O)N3C)O2)CC1	-4[25 µM]
COc1ccc2c3c([nH]c2c1)[C@H](CO)N(C(C)=O)CC31CN(C(=O)CN2CCOCC2)C1	1[25 µM]
O=C1NCCOCc2cnnn2CC[C@@H]1Cc1ccc(F)cc1	-6[25 µM]
COCc1nnc(NC(=O)C2CC(=O)N(c3ccc(C)c(Cl)c3)C2)s1 (stereo not given)	1
C[C@@H]1CN([C@H](C)CO)C(=O)c2c(c3ccccc3n2C)-c2ccccc2CO[C@H]1CN(C)S(=O)(=O)c1cccc(F)c1	2
SMILES	CD40 NFkB inh
Cc1cccc(C)c1NC(=O)CNC(=O)CNC(=O)c1ccc2ccccc2c1	1
CN1C(=O)c2cc(NC(=O)C3CCC3)ccc2OC[C@H]2O[C@@H](CC(=O)NCc3ccccc3F)CC[C@@H]21	4
COCCn1c(C)cc(C(=O)COC(=O)c2ccc(Cl)c(S(N)(=O)=O)c2)c1C	21*
COC(=O)c1cccc(NC(=O)/C=C/c2cccc([N+](=O)[O-])c2)c1	-30
CCN(C[C@H]1[C@@H](c2ccccc2)[C@@H](CO)N1C(=O)COC)S(C)(=O)=O	-6[25 µM]
COc1ccc2c3c(n(C)c2c1)[C@H](CO)N(C(=O)NC1CCCCC1)CC31CCN(C)CC1	9[25 µM]
